Laboratory results published in PubChem BioAssay AID485346 (Sanford-Burnham Center for Chemical Genomics, 2010).
About 10,000 (3%) of roughly 330,000 compounds were called active.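 How the source made its calls: active means inhibition of at least 50% at 8 µM in the primary screen; inactive means the rest.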 What follows is part of a selection rich in actives, with near analogues and random picks from the rest.

What follows are compounds tested against Protein Mdm4 (Homo sapiens) + E3 ubiquitin-protein ligase Mdm2 (Homo sapiens) (UniProt O15151+Q00987) (assay: inhibitors of human Mdm2-MdmX association, primary screen, cell-based, luminescence, split luciferase, SaOS-2, uHTS (AID 485346)). Details: SaOS-2 split-luciferase Mdm2/MdmX complementation, at 8 µM, stronger effect = higher value.
Chain of Protein Mdm4 (Homo sapiens) + E3 ubiquitin-protein ligase Mdm2 (Homo sapiens) (O15151 whole entry, looked up): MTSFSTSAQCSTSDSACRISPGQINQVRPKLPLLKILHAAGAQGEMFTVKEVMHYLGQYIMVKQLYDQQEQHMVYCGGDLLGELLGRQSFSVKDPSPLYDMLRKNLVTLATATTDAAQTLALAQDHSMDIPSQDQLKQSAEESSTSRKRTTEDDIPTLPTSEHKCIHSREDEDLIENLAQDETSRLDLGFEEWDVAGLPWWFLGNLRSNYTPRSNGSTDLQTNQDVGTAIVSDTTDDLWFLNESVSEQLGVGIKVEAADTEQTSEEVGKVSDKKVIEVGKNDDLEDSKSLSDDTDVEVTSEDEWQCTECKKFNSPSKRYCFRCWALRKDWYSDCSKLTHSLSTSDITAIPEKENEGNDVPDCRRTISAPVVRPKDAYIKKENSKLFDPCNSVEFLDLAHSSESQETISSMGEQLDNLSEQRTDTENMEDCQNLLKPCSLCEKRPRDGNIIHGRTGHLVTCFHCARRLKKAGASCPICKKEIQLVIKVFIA
Chain of Protein Mdm4 (Homo sapiens) + E3 ubiquitin-protein ligase Mdm2 (Homo sapiens) (Q00987 whole entry, looked up): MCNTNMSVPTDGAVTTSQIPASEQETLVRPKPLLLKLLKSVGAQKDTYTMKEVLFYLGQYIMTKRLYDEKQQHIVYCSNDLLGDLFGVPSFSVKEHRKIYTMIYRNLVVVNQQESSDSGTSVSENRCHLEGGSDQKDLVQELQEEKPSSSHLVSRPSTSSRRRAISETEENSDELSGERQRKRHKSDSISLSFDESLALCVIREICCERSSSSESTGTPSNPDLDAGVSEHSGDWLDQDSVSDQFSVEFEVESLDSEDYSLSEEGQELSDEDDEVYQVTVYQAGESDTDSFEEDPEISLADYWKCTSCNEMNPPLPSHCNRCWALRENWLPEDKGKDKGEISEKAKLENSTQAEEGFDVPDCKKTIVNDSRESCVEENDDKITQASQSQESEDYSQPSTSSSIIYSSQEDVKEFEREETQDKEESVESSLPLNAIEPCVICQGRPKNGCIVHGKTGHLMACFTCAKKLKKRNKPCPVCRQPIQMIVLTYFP
With `CNC(=O)O/N=C(\N)Cc1csc2ccc(Cl)cc12` the inhibition was 97.6% (active). With `c1ccc(C2NCc3ccccc3-n3cccc32)cc1` (stereo not given) the inhibition was 19.8% (inactive). `CCCCC(=O)N/N=C/c1c(O)n(CCC2=CCCCC2)c(=O)[nH]c1=O` was tested, and the inhibition was 50.4% (active). For `CC[N+]1(C)CCCC(OC(=O)C(O)(c2ccccc2)c2ccccc2)C1` (stereo not given), the inhibition was 12.9% (inactive). `O=C1NC(=O)N(Cc2ccco2)C(=O)/C1=C\c1ccc(-c2ccc(F)cc2)o1` was tested, and the inhibition was -9.82% (inactive). `CN(C)c1nc(N(C)C)nc(N(C#N)CCCl)n1` was tested, and the inhibition was 28.9% (inactive). In the case of `Cn1c(C(=O)N2CCC(C(=O)N3CCC4(CC3)OCCO4)CC2)cc2sccc21`, the inhibition is reported as -1.94% (inactive). In the case of `O=C1NC(=O)N(CCc2ccc(F)cc2)C(=O)/C1=C/C=C/c1ccccc1`, the inhibition is reported as 99.4% (active). `CCOP(=O)(OCC)C(NC(=O)c1ccc(OC)cc1)C(Cl)(Cl)Cl` (stereo not given) was tested, and the inhibition was 16.4% (inactive). `CNCC(O)c1cc(F)c(OCc2ccccc2)c(OCc2ccccc2)c1F` (stereo not given) was tested, and the inhibition was 86.6% (active). In the case of `CCCCn1c(=O)c(C(=O)Nc2ccccc2Cl)c(O)c2ccccc21`, the inhibition is reported as 37.6% (inactive). With `CNC(=S)N/N=C1\C2CN3CCN(C2)CC1(c1ccccc1)C3` the inhibition was -27.4% (inactive). `CCCCCn1c(=O)c(C(=O)NCc2ccccc2)c(O)c2ccccc21` was tested, and the inhibition was 62.6% (active). `CCCCC(=O)N/N=C/c1c(O)n(CC)c(=S)n(CC)c1=O` was tested, and the inhibition was 10.6% (inactive). `CCCCCCCCCCCCn1ccc(=N)cc1` was tested, and the inhibition was 97.2% (active). In the case of `Cc1cc(=O)oc2c(C)c(OCC(=O)N3CCN(Cc4ccc5c(c4)OCO5)CC3)ccc12`, the inhibition is reported as 1.14% (inactive). In the case of `CC(=O)N1CN2CN(C(C)=O)CC(C(=O)c3ccc(Br)cc3)(C2)C1`, the inhibition is reported as 26.2% (inactive). With `COC(=O)C1=C(c2ccc(F)cc2OCc2ccccc2)C[C@@H]2CC[C@H]1N2C(=O)NCc1ccc(OC)c(OC)c1` the inhibition was 14.8% (inactive). With `O=C1NC(=O)C(C/C=C/c2ccccc2)C(=O)N1` the inhibition was -4.93% (inactive). With `Cc1cc(N2C(=O)C3CCCN3C2c2ccc(Cl)c(Cl)c2)no1` (stereo not given) the inhibition was -4.12% (inactive). `Cc1cccc(-n2c(O)c(C=NC34CN5CN(CN(C5)C3)C4)c(=O)[nH]c2=O)c1` was tested, and the inhibition was -8.36% (inactive). In the case of `CC(Cc1ccccc1)NC=O` (stereo not given), the inhibition is reported as 12.4% (inactive). For `COC(=O)C1=C(c2ccc(F)cc2OCc2ccccc2)C[C@@H]2CC[C@H]1N2C(=O)NCc1ccc(C(C)(C)C)cc1`, the inhibition was 48.4% (inactive). In the case of `c1ccc2sc(C3CCCNC3)nc2c1` (stereo not given), the inhibition is reported as -26.6% (inactive). `O=C(O)c1ccccc1NC(=O)C1C2CCC(O2)C1C(=O)O` (stereo not given) was tested, and the inhibition was 40.4% (inactive). For `CCCCCn1c(=O)c(C(=O)NCc2ccccn2)c(O)c2ccccc21`, the inhibition was 13.9% (inactive). `CC(C)n1c(=O)c(C=Nc2ccc(Br)cc2)c(O)n(Cc2ccco2)c1=O` was tested, and the inhibition was -33.1% (inactive). In the case of `COc1ccc(C2N3CC(C)(C)CN23)cc1` (stereo not given), the inhibition is reported as 4.71% (inactive). In the case of `O=Cc1cn(Cc2ccc(F)cc2Cl)c2ccccc12`, the inhibition is reported as 50.9% (active). `O=C(Nc1cccc2ccccc12)N1CCC2(CC1)OCCO2` was tested, and the inhibition was -30% (inactive). In the case of `CCOc1ccc(-c2cc(C)[n+](CCN(CC)CC)c(-c3ccc(OCC)cc3)c2)cc1`, the inhibition is reported as 90.7% (active). `COc1cc(-n2c(=S)[nH]c3ccc(C)cc3c2=O)c(Cl)cc1Cl` was tested, and the inhibition was 40.1% (inactive). With `COC(=O)C1=C(c2ccc(F)cc2OCc2ccccc2)C[C@@H]2CC[C@H]1N2C(=O)NCc1ccc(Cl)cc1` the inhibition was 55.7% (active). For `CN1CCC(N(C)Cc2cccnc2)CC1`, the inhibition was -0.974% (inactive). `O=C(NC(c1ccc(Cl)cc1)P(=O)(Oc1ccccc1)Oc1ccccc1)OCc1ccccc1` (stereo not given) was tested, and the inhibition was 18.9% (inactive). `CC1(C)Cc2c(C#N)c(N3CCNCC3)nc(-c3ccco3)c2CS1` was tested, and the inhibition was 62% (active). `CC(C(=O)Nc1ccc(Cl)cc1Cl)N1CC=C(c2ccccc2)CC1` (stereo not given) was tested, and the inhibition was -0.882% (inactive). With `COC(=O)N(c1ccc(OC)cc1)P1(=S)OCCC(C)O1` (stereo not given) the inhibition was 7.17% (inactive). For `COC(=O)C1=C(c2ccccc2OCc2ccccc2)C[C@@H]2CC[C@H]1N2C(=O)NCc1ccc(OC)cc1`, the inhibition was 12.6% (inactive). For `CC(=NCc1ccc2c(c1)OCO2)c1c(O)[nH]c(=O)[nH]c1=O`, the inhibition was -16% (inactive). With `Cc1cccc2c(CCN)c[nH]c12` the inhibition was 13.4% (inactive). `CCOP(=O)(OCC)C(NC(=O)c1ccc(C)cc1)C(Cl)(Cl)Cl` (stereo not given) was tested, and the inhibition was -8.99% (inactive). In the case of `O=C(O)COc1ccccc1/C=C1\C(=O)NC(=O)N(CCC2=CCCCC2)C1=O`, the inhibition is reported as 2.61% (inactive). With `COc1ccc2[nH]c3c(c2c1)CCN[C@H]3C` the inhibition was 9.11% (inactive). `CNC(=O)O/N=C(\N)Cc1csc2ccccc12` was tested, and the inhibition was 78.8% (active). For `CC(=C1C(=O)c2ccccc2C1=O)N1CCN(CCN=Cc2c(O)n(C)c(=O)n(C)c2=O)CC1`, the inhibition was -1.58% (inactive). For `CC(Cc1ccccc1)NCCC(c1ccccc1)c1ccccc1` (stereo not given), the inhibition was 63% (active). For `CCC(=O)c1ccc(OCC(=O)N2CCN(CC(=O)Nc3ccc(C)cc3)CC2)cc1`, the inhibition was 30% (inactive). For `CCOP(=O)(OCC)C(O)c1ccc(OC)cc1OC` (stereo not given), the inhibition was 19.2% (inactive). `C[C@]12CC[C@H](O)C[C@H]1CC[C@@H]1C2CC[C@]2(C)[C@@H](C3=CC(=O)OC3)[C@@H](O)C[C@]12O` (stereo not given in full) was tested, and the inhibition was 45.4% (inactive). With `CC(=O)NC(=O)NC(C)Cc1ccccc1` (stereo not given) the inhibition was 15.7% (inactive). In the case of `COC1=CC=C2[C@H]3Cc4ccc(OC)c5c4[C@@]2(CCN3C)C1O5` (stereo not given in full), the inhibition is reported as 11% (inactive). For `CC(=O)c1ccc(OC(NC(=O)Cc2ccccc2)C(Cl)(Cl)Cl)cc1` (stereo not given), the inhibition was 6.38% (inactive). `C/C(=N/O)c1ccc2ccc3ccccc3c2c1` was tested, and the inhibition was -52.9% (inactive). `CCNc1nc2[nH]c(=O)c3c(c2s1)OC(N)=C(C#N)C3c1cccs1` (stereo not given) was tested, and the inhibition was 17.9% (inactive). With `c1ccc(CCNC2CCCCCC2)cc1` the inhibition was 24.6% (inactive). With `O=c1c2ccccc2nc(/C=C/c2ccco2)n1-c1ccccc1O` the inhibition was -1.65% (inactive). In the case of `CCCn1c(C(=O)c2ccccc2OC)nc2ccccc21`, the inhibition is reported as 10.6% (inactive). In the case of `O=C(c1cc(-c2ccncc2)nc2ccccc12)N1CCC2(CC1)OCCO2`, the inhibition is reported as -28.6% (inactive). `OC1/C(=C/c2ccc(C(F)(F)F)cc2)N2CCC1CC2` (stereo not given) was tested, and the inhibition was 17.5% (inactive). With `O=C1C2(Cl)C3(Cl)C4(Cl)C(Cl)(Cl)C5(Cl)C3(Cl)C1(Cl)C5(Cl)C24Cl` (stereo not given) the inhibition was 99.3% (active). With `N#CC1=C(N)Oc2c(c(=O)oc3ccccc23)C1c1ccccc1OC(=O)c1cccs1` (stereo not given) the inhibition was 62.3% (active). For `O=c1c2ccccc2nc(/C=C/c2ccc(F)cc2)n1-c1ccccc1O`, the inhibition was 60.9% (active). In the case of `COC(=O)C1=C(c2cccc(OCc3ccccc3)c2)C[C@@H]2CC[C@H]1N2C(=O)NNCc1ccccc1`, the inhibition is reported as 29.6% (inactive). For `CC12CN3CC(C)(CN(C1)C3c1cccs1)C2` (stereo not given), the inhibition was -26.1% (inactive). `CC[C@H]1CC2CN3CCc4c([nH]c5ccccc45)C(C(=O)OC)(C2)C13` (stereo not given in full) was tested, and the inhibition was 33.7% (inactive). For `COc1ccccc1N=C1SCCCN1C`, the inhibition was -4.32% (inactive). In the case of `Cc1ccc(-c2cc(C(=O)N3CCC4(CC3)OCCO4)no2)cc1`, the inhibition is reported as -32.3% (inactive). `CN(C)CCN(CC1CCCN(Cc2ccccc2F)C1)C(=O)Cc1ccc(F)c(F)c1` (stereo not given) was tested, and the inhibition was 15.4% (inactive). With `Cc1ccc(C)c(NC2=NCCCS2)c1` the inhibition was 11.6% (inactive). For `CC(C)c1c(CN(C)C(C)Cc2ccccc2)n(C)n(-c2ccccc2)c1=O` (stereo not given), the inhibition was -0.74% (inactive). With `COc1ccc(CCn2c(O)c(C=NCCCn3ccnc3)c(=O)[nH]c2=O)cc1OC` the inhibition was -17.9% (inactive). `COC(=O)[C@@H]1C(OC(=O)c2ccccc2)CC2CCC1N2C` (stereo not given in full) was tested, and the inhibition was 5.75% (inactive). `O=C(c1cc2nc(-c3ccccc3)cc(-c3ccccc3)n2n1)N1CCC2(CC1)OCCO2` was tested, and the inhibition was 55.7% (active). `c1cc2c(cc1C1OCC3C(c4ccc5c(c4)OCO5)OCC13)OCO2` (stereo not given) was tested, and the inhibition was 1.17% (inactive). In the case of `NCCc1ccc(S(=O)(=O)F)cc1`, the inhibition is reported as 5.92% (inactive). With `CCOc1ccc(C2SCC(=O)Nc3c2c(C)nn3C2CCOC(C)(C)C2)cc1` (stereo not given) the inhibition was 3.37% (inactive). `CN1CCN(/N=C/c2c[nH]c3ccccc23)CC1` was tested, and the inhibition was -22.1% (inactive). `COC(=O)C1=C(c2ccc(-c3ccccc3)c(F)c2)C[C@@H]2CC[C@H]1N2C(=O)NCc1ccc(F)cc1` was tested, and the inhibition was 21.7% (inactive). With `Cc1cc2ccccn2c1C(C[N+](=O)[O-])c1c(F)cccc1Cl` (stereo not given) the inhibition was 97.4% (active). In the case of `COc1ccc(CCn2c(O)c(C=NC3CC3)c(=O)[nH]c2=O)cc1OC`, the inhibition is reported as 24.7% (inactive). With `CC(=O)N(C1=NCCCS1)c1ccccc1F` the inhibition was 14.4% (inactive). For `Cc1ccc(Cn2nnnc2CN2CCC(n3nnc4ccccc43)CC2)cc1`, the inhibition was 26.2% (inactive). With `COC(=O)C1=C(c2ccc(F)cc2OCc2ccccc2)C[C@@H]2CC[C@H]1N2C(=O)NCc1ccc2[nH]ccc2c1` the inhibition was 52.5% (active). In the case of `O=C1NC(=O)C(CCc2ccccn2)(Cc2cccc(Cl)c2Cl)C(=O)N1c1ccc(Br)cc1` (stereo not given), the inhibition is reported as 17.3% (inactive). For `O=c1[nH]c(=O)n(-c2ccccc2)c(O)c1C=NC12CN3CN(CN(C3)C1)C2`, the inhibition was -21.9% (inactive). In the case of `CCCCC(=O)N/N=C/c1c(O)n(-c2ccccc2)c(=O)[nH]c1=O`, the inhibition is reported as 10.7% (inactive). With `COc1cccc(N2C(=O)NC(=O)/C(=C\c3ccc([N+](=O)[O-])s3)C2=O)c1` the inhibition was 7.01% (inactive). In the case of `CN(C)C(=O)Oc1cc(=O)n2c3c(cccc13)CCC2`, the inhibition is reported as 19.2% (inactive). In the case of `Cc1nc2ccccc2c(=O)n1-c1ccc(Cl)cc1Cl`, the inhibition is reported as -13.3% (inactive).
